14-3-3 Bad PPI: disrupts binding of bovine 14-3-3 zeta to phospho-Bad peptide | P63103 | TR-FRET 14-3-3zeta/Dy647-pBad peptide displacement, 1 h | inhibition, % at 21.7 µM | 220,000 compounds, 0.71% hits | AID 781;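 active means inhibition above about 70%, limit read from the data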;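 further: 0% = full 14-3-3 plus peptide FRET controls and 100% = background without 14-3-3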
Target sequence (P63103 whole entry, looked up): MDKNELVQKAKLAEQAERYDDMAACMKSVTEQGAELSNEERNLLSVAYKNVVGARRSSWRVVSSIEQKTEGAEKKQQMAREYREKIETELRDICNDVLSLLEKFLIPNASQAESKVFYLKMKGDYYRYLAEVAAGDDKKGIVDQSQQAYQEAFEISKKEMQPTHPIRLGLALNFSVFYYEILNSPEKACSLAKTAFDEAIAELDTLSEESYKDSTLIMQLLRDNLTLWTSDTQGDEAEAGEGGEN
Mcl1 Bid PPI: disrupts binding of human Mcl-1 to Bid peptide. Q07820. TR-FRET Mcl-1/Bid-Dy647 peptide binding, 1536-well. inhibition, % at 21.7 µM. 220,000 compounds, 0.97% hits. AID 1021;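 active means compounds that cut the binding signal by more than half at the single screening dose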;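 further: His-tagged Mcl-1 with europium anti-His antibody binding Bid BH3 peptide; 0% = Mcl-1 plus peptide wells and 100% = peptide-only wells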
Target sequence (Q07820 whole entry, looked up): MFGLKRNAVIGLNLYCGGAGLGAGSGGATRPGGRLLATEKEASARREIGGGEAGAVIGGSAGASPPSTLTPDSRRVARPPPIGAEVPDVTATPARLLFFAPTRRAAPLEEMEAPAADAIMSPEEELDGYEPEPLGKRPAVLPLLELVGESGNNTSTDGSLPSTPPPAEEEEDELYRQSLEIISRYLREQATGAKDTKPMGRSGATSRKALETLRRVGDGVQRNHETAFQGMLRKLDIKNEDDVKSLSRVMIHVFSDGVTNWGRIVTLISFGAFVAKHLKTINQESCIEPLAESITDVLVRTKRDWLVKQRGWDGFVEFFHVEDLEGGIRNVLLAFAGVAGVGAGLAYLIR
NCF1 inh: p47phox (human) inhibition. P14598. p47phox/p22phox peptide binding, fluorescence polarization, 2 h. inhibition, % at 24.7 µM. 220,000 compounds, 0.53% hits. AID 1274;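 active means inhibition above about 30%, limit read from the data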;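 further: 0% = p47phox with labelled peptide and 100% = labelled peptide alone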
Mcl1 Noxa PPI: Mcl-1/Noxa interaction inhibition. TR-FRET Mcl-1/Noxa peptide binding, 2 h. inhibition, % at 21.7 µM. 220,000 compounds, 1.5% hits. AID 1022;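 active means compounds that cut the protein-peptide binding signal by more than 50% relative to plate controls in a single-dose test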;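 further: His-tagged Mcl-1 with rhodamine Noxa BH3 peptide and terbium anti-His antibody; 0% = Mcl-1 plus Noxa peptide wells and 100% = peptide-only wells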
Mcl-1 Bim block: human Bim-Mcl-1 interaction inhibition | inhibition, % at 10 µM | Bead-based flow cytometry, Bim peptide-Mcl-1 binding | 190,000 compounds, 0.1% hits; in the data active means inhibition above about 40%;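 further: 0% = no compound tracer wells and 100% = peptide blocker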
* hit, by the source's call; ! = not active in a repeat. Rows were chosen to be rich in hits. Some 3.1% of all compounds tested hit in one or more screens of this group.

For CCOC(=O)CSc1n[nH]c(=S)s1 the results were 14-3-3 Bad PPI 16, Mcl1 Bid PPI -19, NCF1 inh -1 and Mcl1 Noxa PPI 1.
O=C(NCCCn1ccnc1)C(=O)NC1CCCCC1 was read as 14-3-3 Bad PPI 7, Mcl1 Bid PPI -2, NCF1 inh -5, Mcl1 Noxa PPI 11 and Mcl-1 Bim block -1.
Screening C=CCn1c(=NC(=O)c2ccco2)sc2cc(C(=O)OCC)ccc21 returned 14-3-3 Bad PPI 43, Mcl1 Bid PPI 51*, NCF1 inh 10, Mcl1 Noxa PPI 24 and Mcl-1 Bim block -3.
Screening CCCCNC(=O)C1CCN(C/C(C)=C/c2ccccc2)CC1 returned 14-3-3 Bad PPI 71*, Mcl1 Bid PPI 14, NCF1 inh -7, Mcl1 Noxa PPI 12 and Mcl-1 Bim block 0.
Screening CCOC(=O)CN(C(=O)CNC(=O)c1cccs1)C(C(=O)NC1CCCCC1)c1cccnc1 (stereo not drawn) returned 14-3-3 Bad PPI -4, Mcl1 Bid PPI -10, NCF1 inh 0, Mcl1 Noxa PPI -10 and Mcl-1 Bim block -7.
CCOc1ccc(CN2CCN(C(=O)c3cccc(F)c3)CC2)cc1 was read as 14-3-3 Bad PPI 72*, Mcl1 Bid PPI 66*, NCF1 inh 0, Mcl1 Noxa PPI 36 and Mcl-1 Bim block 0.
`O=C(COC(=O)CNC(=O)c1sc2ccccc2c1Cl)Nc1cc(Cl)cc(Cl)c1` gave 14-3-3 Bad PPI -18, Mcl1 Bid PPI -34, NCF1 inh -46, Mcl1 Noxa PPI -10 and Mcl-1 Bim block -2.
Screening Cc1cccc(NC(=O)CSc2nc(N)cc(N)n2)c1 returned 14-3-3 Bad PPI -8, Mcl1 Bid PPI -5, NCF1 inh -5, Mcl1 Noxa PPI 26 and Mcl-1 Bim block 7.
For COc1cccc(/C=C/C(=O)c2ccc(NC3=NCCCS3)cc2)c1 the results were 14-3-3 Bad PPI 3, Mcl1 Bid PPI 9, NCF1 inh -18, Mcl1 Noxa PPI 57* and Mcl-1 Bim block -25.
Screening O=C(NCC1CCCO1)c1ccc(CSCc2cccc(F)c2)o1 (stereo not drawn) returned 14-3-3 Bad PPI -13, Mcl1 Bid PPI 89*, NCF1 inh -6, Mcl1 Noxa PPI 7 and Mcl-1 Bim block -2.
`CCOC(=O)C1CCN(Cc2ccc(O)c(OC)c2)CC1` gave 14-3-3 Bad PPI 84*, Mcl1 Bid PPI 18, NCF1 inh -3, Mcl1 Noxa PPI 10 and Mcl-1 Bim block -1.
Cc1ccc(C)c(OCC(=O)Nc2ccc3c(c2)OCO3)c1C was read as 14-3-3 Bad PPI -6, Mcl1 Bid PPI 85*, NCF1 inh -5, Mcl1 Noxa PPI -16 and Mcl-1 Bim block -3.
For C#CCOCCOCCOCCNc1nc(N2CCN(C(=O)[C@H](CCC(=O)O)n3cc(C(N)Cc4ccc(O)cc4)nn3)CC2)nc(N2CCN(C(=O)[C@H](CCC(=O)O)n3cc(C(N)CC(C)C)nn3)CC2)n1 (stereo partly drawn) the results were 14-3-3 Bad PPI 43, Mcl1 Bid PPI 60*, NCF1 inh 2, Mcl1 Noxa PPI 36 and Mcl-1 Bim block -4.
`C/C=C(\C)C(=O)NNC(=O)c1sc(-c2ccccc2)nc1C` gave 14-3-3 Bad PPI 0, Mcl1 Bid PPI -10, NCF1 inh -8 and Mcl1 Noxa PPI -3.
Screening C=CCNc1nc(-c2ccc(O)c(C(N)=O)c2)cs1 returned 14-3-3 Bad PPI 76*, Mcl1 Bid PPI -26, NCF1 inh -6, Mcl1 Noxa PPI 35 and Mcl-1 Bim block 0.
For CCN(C(C)=O)c1ccc(Oc2nc(OC)cc(OC)n2)cc1 the results were 14-3-3 Bad PPI -6, Mcl1 Bid PPI -32, NCF1 inh -13, Mcl1 Noxa PPI -7 and Mcl-1 Bim block 0.
`Oc1c(C=Nc2ccccc2Cl)[nH]c2ccccc12` gave 14-3-3 Bad PPI 1, Mcl1 Bid PPI -78, NCF1 inh -35 and Mcl1 Noxa PPI 20.
Cc1cc2nnn(-c3nnc(-c4ccccc4)c4ccccc34)c2cc1C was read as 14-3-3 Bad PPI 13, Mcl1 Bid PPI 5, NCF1 inh 7, Mcl1 Noxa PPI 1 and Mcl-1 Bim block -4.
CO/N=C\c1cc(C(=O)c2ccc(Cl)cc2Cl)cn1C was read as 14-3-3 Bad PPI -5, Mcl1 Bid PPI -2, NCF1 inh 0, Mcl1 Noxa PPI -7 and Mcl-1 Bim block 2.
CCOc1ccc(Nc2nc(N)nc(CSC(=S)N3CCOCC3)n2)cc1 was read as 14-3-3 Bad PPI -7, Mcl1 Bid PPI -16, NCF1 inh 125* and Mcl1 Noxa PPI 14.
For COc1c(O)ccc(C2NC(=O)NC(C)=C2C(=O)Nc2ccccc2C)c1[N+](=O)[O-] (stereo not drawn) the results were 14-3-3 Bad PPI -13, Mcl1 Bid PPI -28, NCF1 inh -2, Mcl1 Noxa PPI 13 and Mcl-1 Bim block -1.
Oc1c(Br)cc(Cl)cc1C=Nc1ccc(N2CCOCC2)cc1 was read as 14-3-3 Bad PPI 16, Mcl1 Bid PPI -60, NCF1 inh -77, Mcl1 Noxa PPI 22 and Mcl-1 Bim block 31.
For O=C(NCc1cccnc1)c1ccccc1NS(=O)(=O)c1ccc(F)cc1F the results were 14-3-3 Bad PPI 3, Mcl1 Bid PPI -11, NCF1 inh -16 and Mcl1 Noxa PPI 23.
`Cc1ccc(/C=C/C(=O)O)cc1S(=O)(=O)NCc1ccco1` gave 14-3-3 Bad PPI -7, Mcl1 Bid PPI -6, NCF1 inh -3, Mcl1 Noxa PPI 8 and Mcl-1 Bim block -2.
Screening Cn1cnc([N+](=O)[O-])c1Sc1ncn[nH]1 returned 14-3-3 Bad PPI -2, Mcl1 Bid PPI 7, NCF1 inh 6 and Mcl1 Noxa PPI -6.
O=C(c1ccco1)N1CCN(Cc2cccc(F)c2)CC1 was read as 14-3-3 Bad PPI 73*, Mcl1 Bid PPI 22, NCF1 inh -5, Mcl1 Noxa PPI 32 and Mcl-1 Bim block 1.
Screening O=C1OC(c2ccco2)=N/C1=C\c1ccc(-c2cccc(C(F)(F)F)c2)o1 returned 14-3-3 Bad PPI -4, Mcl1 Bid PPI -23, NCF1 inh -255, Mcl1 Noxa PPI 14 and Mcl-1 Bim block -5.
For CCCC(c1nnnn1C(C)(C)CC)N1CCN(C2CCCC2)CC1 (stereo not drawn) the results were 14-3-3 Bad PPI 73*, Mcl1 Bid PPI -9, NCF1 inh -5, Mcl1 Noxa PPI 21 and Mcl-1 Bim block 0.
`CCOC(=O)c1cnc2c(C)cccc2c1Nc1cccc(C(=O)O)c1` gave 14-3-3 Bad PPI -3, Mcl1 Bid PPI -16, NCF1 inh -8 and Mcl1 Noxa PPI -5.
COc1ccc(-c2cnnc(N/N=C/c3ccc(O)cc3)n2)cc1 was read as 14-3-3 Bad PPI 36, Mcl1 Bid PPI 25, NCF1 inh -62, Mcl1 Noxa PPI 88* and Mcl-1 Bim block 0.
For Cc1cccc(OCC(=O)N(C)CCc2ccccn2)c1 the results were 14-3-3 Bad PPI 71*, Mcl1 Bid PPI 57*, NCF1 inh 0, Mcl1 Noxa PPI 12 and Mcl-1 Bim block 0.
For CC(C)Sc1cc(N2CCOCC2)nc(-c2ccc(Cl)cc2)n1 the results were 14-3-3 Bad PPI 7, Mcl1 Bid PPI -1, NCF1 inh -6, Mcl1 Noxa PPI -4 and Mcl-1 Bim block 3.

Assay outcomes (PubChem BioAssay)
